Data from PubChem BioAssay (EPA / NIEHS).
Active and inactive are the calls of the source. The calls were made as follows: active = hit-call score of the fitted dose curve at least 0.9, where 1 is the maximum; inactive = score below 0.9.

Target: Myc proto-oncogene protein (Homo sapiens) (UniProt P01106)
Test: ATG_Myc_CIS: Attagene CIS-FACTORIAL HepG2 Assay for human Myelocytomatosis (Myc) Proto-Oncogene Transcription Factor (AID 2282990)
Conditions: HepG2, Attagene cis-reporter transcription factor activity; actives raise or lower the signal
Method: ATG_CIS is a cell-based, multiplexed-readout assay that uses HepG2, a human liver cell line, with measurements taken at 24 hours after chemical dosing in a 24-well plate.ATG_Myc_CIS is one of 52 assay component(s) measured or calculated from the ATG_CIS assay. It is designed to make measurements of mRNA induction, a form of inducible reporter, as detected with fluorescence intensity signals by Reverse transcription polymerase chain reaction (RT-PCR) and Capillary electrophoresis technology.Data from the assay component ATG_Myc_CIS was analyzed into 1 assay endpoint. This assay endpoint, ATG_Myc_CIS, was analyzed with bidirectional fitting relative to DMSO as the negative control and baseline of activity. Using a type of inducible reporter, measures of mRNA for gain or loss-of-signal activity can be used to understand the reporter gene at the transcription factor-level as they relate to the gene MYC. Furthermore, this assay endpoint can be referred to as a primary readout, because this assay has produced multiple assay endpoints where this one serves a reporter gene function. To generalize the intended target to other relatable targets, this assay endpoint is annotated to the dna binding intended target family, where the subfamily is basic helix-loop-helix leucine zipper.
Human liver HepG2 cells are transiently transfected with multiple reporter transcription units (MRTUs) in 6-well plates using FuGene 6 reagent (Roche; 3 ml FuGene/1 mg DNA). The MRTU constructs are regulated by a cis-regulating element (promoter). […] A major difference between the CIS and TRANS system is that in CIS activities of endogenous TFs are measured, whereas the TRANS assay evaluates changes in activities of exogenous, chimeric NR-Gal4 proteins. […] At the end of 24 hour incubation, total RNA was isolated using TriZol reagent (Invitrogen). The isolated RNA is then reverse-transcribed using oligo(dT) primer and Mo-MLV reverse transcriptase (Invitrogen) with DNAse I (Ambion) treatment for 30 min. The one-tenth of the produced cDNA was amplified by PCR using Taq DNA polymerase (Invitrogen) and two reporter sequence-specific primers. The PCR products were fluorescently labeled by primer extension with 6-arboxyfluorescein (6-FAM) 5'-labeled reporter sequence-specific primer (2 min at 95 C, 20 s at 68 C and 10 min at 72 C) and these products were digested with 5U of HpaI (New England Biolabs) for 2h at 37 C. The fragments were purified using Qiaquick PCR columns (Qiagen), analyzed on an ABI 3130xL genetic analyzer (Applied Biosystems) with peak positions identified by using a set of X-rhodamine (ROX)-labeled MapMarker1000 molecular weight standards (BioVentures). The raw capillary electrophoresis data was processed using Attagraph software (Attagene).

Chain of Myc proto-oncogene protein (Homo sapiens) (P01106 whole entry, looked up): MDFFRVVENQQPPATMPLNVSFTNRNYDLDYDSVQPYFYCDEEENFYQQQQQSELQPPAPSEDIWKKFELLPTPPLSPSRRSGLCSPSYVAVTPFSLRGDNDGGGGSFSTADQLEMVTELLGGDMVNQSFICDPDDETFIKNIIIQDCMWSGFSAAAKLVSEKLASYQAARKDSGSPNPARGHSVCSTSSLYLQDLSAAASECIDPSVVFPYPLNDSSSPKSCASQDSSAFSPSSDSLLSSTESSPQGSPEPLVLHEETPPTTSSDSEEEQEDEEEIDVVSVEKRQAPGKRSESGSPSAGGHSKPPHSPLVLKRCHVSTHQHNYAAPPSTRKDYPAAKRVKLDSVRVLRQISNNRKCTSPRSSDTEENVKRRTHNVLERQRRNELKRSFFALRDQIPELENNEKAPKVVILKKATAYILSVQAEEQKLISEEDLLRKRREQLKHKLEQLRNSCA

Row | SMILES | outcome | AC50
1 | CC(C)CCCCCCCOC(=O)c1ccccc1C(=O)OCCCCCCCC(C)C | inactive | –
2 | CCCCOP(=O)(O)OCCCC | inactive | –
3 | CC(C)(C)C(=O)CCl | inactive | –
4 | C=CCc1ccc(OC(=O)Cc2ccccc2)c(OC)c1 | inactive | –
5 | CNC(=O)Oc1cc(C)c(SC)c(C)c1 | inactive | –
6 | O=C(O)CCl | inactive | –
7 | CC=Cc1ccc2c(c1)OCO2 | inactive | –
8 | CN(C)C(=O)C(c1ccccc1)c1ccccc1 | inactive | –
9 | CCc1cc(C)cc(CC)c1-c1c(OC(=O)C(C)(C)C)n2n(c1=O)CCOCC2 | inactive | –
10 | C=CCN(CC=C)C(=O)C(Cl)Cl | inactive | –
11 | O=C(NC(=O)c1c(F)cccc1F)Nc1ccc(Oc2ccc(C(F)(F)F)cc2Cl)cc1F | inactive | –
12 | [N-]=[N+]=CC(=O)OC[C@H](N)C(=O)O | inactive | –
13 | Nc1ccc(Cl)c(Cl)c1 | inactive | –
14 | CCC(C)c1cc([N+](=O)[O-])cc([N+](=O)[O-])c1OC(=O)C=C(C)C (stereo not given) | inactive | –
15 | CC(C)(C)C(O)C(Oc1ccc(-c2ccccc2)cc1)n1cncn1 (stereo not given) | inactive | –
16 | CCC(C)(C)O | inactive | –
17 | C#CC1(O)CCCCC1 | inactive | –
18 | Oc1ccc(C2(c3ccc(O)cc3)c3ccccc3-c3ccccc32)cc1 | inactive | –
19 | CCC[N+](=O)[O-] | inactive | –
20 | CC1CCCC1.[C-]#[O+].[C-]#[O+].[C-]#[O+].[Mn] | inactive | –

Row | SMILES | outcome | AC50
21 | CN(C)CCC#N | inactive | –
22 | CCCOC(=O)c1ccccc1C(=O)OCCC | inactive | –
23 | CCOC(=O)COc1ccc(Cl)cc1Cl | inactive | –
24 | O=C(O)c1cc[c]([Hg][Cl])cc1 | inactive | –
25 | O=c1c2ccccc2c(=O)c2c1cc(Cl)c1[nH]c3c([nH]c12)c(Cl)cc1c(=O)c2ccccc2c(=O)c13 | inactive | –
26 | CCC(Br)(CC)C(=O)NC(N)=O | inactive | –
27 | Cc1ccc(OP(=O)(Oc2ccc(C)cc2)Oc2ccc(C)cc2)cc1 (tested in a mixture with another compound) | inactive | –
28 | CCCC=NO | inactive | –
29 | [Cl][Sb]([Cl])[Cl] | – | 175 µM (active)
30 | Nc1ccc(-c2ccc(N)c(N)c2)cc1N | inactive | –
31 | Cc1ccccc1CCl | inactive | –
32 | O=[N+]([O-])O | inactive | –
33 | S=c1[nH]c2ccccc2[nH]1 | inactive | –
34 | BrCBr | inactive | –
35 | CCc1cccc(C)c1N(C(=O)CCl)[C@@H](C)COC | inactive | –
36 | CC(=O)C=Cc1ccccc1 | inactive | –
37 | C[N+](C)(C)CC(=O)[O-] | inactive | –
38 | CN(C)N | inactive | –
39 | O=[N+]([O-])c1ccc(Cl)cc1 | inactive | –
40 | [CH3][Sn]([CH3])([Cl])[Cl] | inactive | –
